Data published in the supplement of paper PMC12645437, “Orthogonal IMiD-Degron Pairs Induce Selective Protein Degradation in Cells” (ACS Chemical Biology, 2025).
The full ranking holds about 8,300 sequences; the median of “log2 fold change of degron read counts, EGFP-low vs EGFP+ sorted cells (limma voom), compound-induced degradation” is about -1.1, and the highest 2% start at about 3.2. This excerpt belongs to a sample that is enriched for the highest values.

Target: T1, CRBN, Q96SW2
T1 chain: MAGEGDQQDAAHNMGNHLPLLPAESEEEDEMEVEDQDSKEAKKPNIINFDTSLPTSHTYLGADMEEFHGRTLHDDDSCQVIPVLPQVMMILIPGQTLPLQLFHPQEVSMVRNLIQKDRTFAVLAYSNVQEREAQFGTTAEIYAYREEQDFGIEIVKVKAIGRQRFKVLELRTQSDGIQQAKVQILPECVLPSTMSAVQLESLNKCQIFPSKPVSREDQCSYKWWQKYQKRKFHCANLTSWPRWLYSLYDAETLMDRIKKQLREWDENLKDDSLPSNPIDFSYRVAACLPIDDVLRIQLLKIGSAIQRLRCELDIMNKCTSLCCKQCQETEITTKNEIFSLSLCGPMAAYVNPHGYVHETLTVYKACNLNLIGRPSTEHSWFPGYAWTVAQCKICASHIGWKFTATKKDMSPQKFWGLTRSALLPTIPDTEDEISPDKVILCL
Assay: log2 fold change of degron read counts, EGFP-low vs EGFP+ sorted cells (limma voom), compound-induced degradation; higher = more compound-induced degradation of the degron-EGFP fusion; degrons are variants of IKZF1/3 zinc finger 2; compound dose not given here
Conditions: Jurkat, 18 h

[1] = compound: compound 19 (5-tert-butyl-thalidomide)
[2] = compound: compound 22 (5-morpholino-thalidomide)
[3] = compound: compound 33 (diphenyl IMiD analogue)
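Further: pooled lentiviral library of zinc finger degron-EGFP fusions in mCherry-positive Jurkat cells, FACS-sorted after compound exposure, with degron abundance counted by next-generation sequencing.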

In the case of FWCNQCGHQFTQKGNLLRHIKL [46F_47W_49N_50Q_52G_53H_54Q_55F_67L_, Q9UKT9], the “log2 fold change of degron read counts” value [1] is reported as -2.03, the “log2 fold change of degron read counts” value [2] is reported as -2.39 and the “log2 fold change of degron read counts” value [3] is reported as -2.26. For the same sequence, the “log2 fold change of degron read counts” value (compound: thalidomide) was -1.81.

In the case of FTCNICGAIFTQKGNLLRHIKL [46F_47T_49N_50I_52G_53A_54I_55F_67L_, Q9UKT9], the “log2 fold change of degron read counts” value [1] is reported as -1, the “log2 fold change of degron read counts” value [2] is reported as 0.0209 and the “log2 fold change of degron read counts” value [3] is reported as 0.936. For the same sequence, the “log2 fold change of degron read counts” value (compound: thalidomide) was 1.06.

With FCCDICGANFTQKGNLLRHIKL [46F_47C_49D_50I_52G_53A_54N_55F_67L_, Q9UKT9] the “log2 fold change of degron read counts” value [1] was 0.761, the “log2 fold change of degron read counts” value [2] was 0.588 and the “log2 fold change of degron read counts” value [3] was 0.858. The “log2 fold change of degron read counts” value (compound: thalidomide) was -0.326.

For FHCDICGANFTQKGNLLRHIKL [46F_47H_49D_50I_52G_53A_54N_55F_67L_, Q9UKT9], the “log2 fold change of degron read counts” value [1] was -0.867, the “log2 fold change of degron read counts” value [2] was -0.624 and the “log2 fold change of degron read counts” value [3] was -1.82. The “log2 fold change of degron read counts” value (compound: thalidomide) was -2.82.

In the case of FECDICGANFTQKGNLLRHIKL [46F_47E_49D_50I_52G_53A_54N_55F_67L_, Q9UKT9], the “log2 fold change of degron read counts” value [1] is reported as -1.28, the “log2 fold change of degron read counts” value [2] is reported as -2.43 and the “log2 fold change of degron read counts” value [3] is reported as 0.537. For the same sequence, the “log2 fold change of degron read counts” value (compound: thalidomide) was 0.012.

FYCDICGANFTQKGNLLRHIKL [46F_47Y_49D_50I_52G_53A_54N_55F_67L_, Q9UKT9] was tested, and the “log2 fold change of degron read counts” value [1] was 2.78, the “log2 fold change of degron read counts” value [2] was 3.42 and the “log2 fold change of degron read counts” value [3] was 1.2. For the same sequence, the “log2 fold change of degron read counts” value (compound: thalidomide) was -0.676.

FLCDICGANFTQKGNLLRHIKL [46F_47L_49D_50I_52G_53A_54N_55F_67L_, Q9UKT9] was tested, and the “log2 fold change of degron read counts” value [1] was -1.24, the “log2 fold change of degron read counts” value [2] was -1.68 and the “log2 fold change of degron read counts” value [3] was 0.196. The “log2 fold change of degron read counts” value (compound: thalidomide) was -0.528.

With FWCDICGANFTQKGNLLRHIKL [46F_47W_49D_50I_52G_53A_54N_55F_67L_, Q9UKT9] the “log2 fold change of degron read counts” value [1] was 2.81, the “log2 fold change of degron read counts” value [2] was 3.71 and the “log2 fold change of degron read counts” value [3] was 1.34. For the same sequence, the “log2 fold change of degron read counts” value (compound: thalidomide) was 0.139.

For FDCPVCGAEFTQKGNLLRHIKL [46F_47D_49P_50V_52G_53A_54E_55F_67L_, Q9UKT9], the “log2 fold change of degron read counts” value [1] was -0.42, the “log2 fold change of degron read counts” value [2] was -1.74 and the “log2 fold change of degron read counts” value [3] was 0.6. For the same sequence, the “log2 fold change of degron read counts” value (compound: thalidomide) was 0.131.

For FSCDVCGAAFTQKGNLLRHIKL [46F_47S_49D_50V_52G_53A_54A_55F_67L_, Q9UKT9], the “log2 fold change of degron read counts” value [1] was 1.56, the “log2 fold change of degron read counts” value [2] was 1.45 and the “log2 fold change of degron read counts” value [3] was 1.14. The “log2 fold change of degron read counts” value (compound: thalidomide) was -0.292.

In the case of LICEICGFTCTQKGNLLRHIKL [46L_47I_49E_50I_52G_53F_54T_55C_67L_, Q9UKT9], the “log2 fold change of degron read counts” value [1] is reported as 0.795, the “log2 fold change of degron read counts” value [2] is reported as 2.24 and the “log2 fold change of degron read counts” value [3] is reported as 2.34. For the same sequence, the “log2 fold change of degron read counts” value (compound: thalidomide) was 3.13.

In the case of FNCEQCGAPFTQKGNLLRHIKL [46F_47N_49E_50Q_52G_53A_54P_55F_67L_, Q9UKT9], the “log2 fold change of degron read counts” value [1] is reported as -1.19, the “log2 fold change of degron read counts” value [2] is reported as -2 and the “log2 fold change of degron read counts” value [3] is reported as -2.69. For the same sequence, the “log2 fold change of degron read counts” value (compound: thalidomide) was -2.17.

For FQCEICGADFTQKGNLLRHIKL [46F_47Q_49E_50I_52G_53A_54D_55F_67L_, Q9UKT9], the “log2 fold change of degron read counts” value [1] was -0.47, the “log2 fold change of degron read counts” value [2] was 0.00637 and the “log2 fold change of degron read counts” value [3] was 1.29. For the same sequence, the “log2 fold change of degron read counts” value (compound: thalidomide) was 3.

For FQCEICGRPFTQKGNLLRHIKL [46F_47Q_49E_50I_52G_53R_54P_55F_67L_, Q9UKT9], the “log2 fold change of degron read counts” value [1] was -0.793, the “log2 fold change of degron read counts” value [2] was -0.383 and the “log2 fold change of degron read counts” value [3] was -1.07. The “log2 fold change of degron read counts” value (compound: thalidomide) was 1.31.

In the case of FWCEICGRPFTQKGNLLRHIKL [46F_47W_49E_50I_52G_53R_54P_55F_67L_, Q9UKT9], the “log2 fold change of degron read counts” value [1] is reported as 1.92, the “log2 fold change of degron read counts” value [2] is reported as 0.403 and the “log2 fold change of degron read counts” value [3] is reported as 0.52. For the same sequence, the “log2 fold change of degron read counts” value (compound: thalidomide) was -0.912.

For FNCEICGADFTQKGNLLRHIKL [46F_47N_49E_50I_52G_53A_54D_55F_67L_, Q9UKT9], the “log2 fold change of degron read counts” value [1] was -1.15, the “log2 fold change of degron read counts” value [2] was -2.31 and the “log2 fold change of degron read counts” value [3] was -1.14. For the same sequence, the “log2 fold change of degron read counts” value (compound: thalidomide) was -1.4.

In the case of FICEICGAPFTQKGNLLRHIKL [46F_47I_49E_50I_52G_53A_54P_55F_67L_, Q9UKT9], the “log2 fold change of degron read counts” value [1] is reported as 2.83, the “log2 fold change of degron read counts” value [2] is reported as 3.53 and the “log2 fold change of degron read counts” value [3] is reported as 2.76. The “log2 fold change of degron read counts” value (compound: thalidomide) was 3.43.

In the case of FGCEICGAPFTQKGNLLRHIKL [46F_47G_49E_50I_52G_53A_54P_55F_67L_, Q9UKT9], the “log2 fold change of degron read counts” value [1] is reported as 1.88, the “log2 fold change of degron read counts” value [2] is reported as 0.802 and the “log2 fold change of degron read counts” value [3] is reported as -0.557. The “log2 fold change of degron read counts” value (compound: thalidomide) was -0.51.

With FNCEICGAPFTQKGNLLRHIKL [46F_47N_49E_50I_52G_53A_54P_55F_67L_, Q9UKT9] the “log2 fold change of degron read counts” value [1] was 3.39, the “log2 fold change of degron read counts” value [2] was 2.54 and the “log2 fold change of degron read counts” value [3] was 0.567. The “log2 fold change of degron read counts” value (compound: thalidomide) was 1.58.

FWCEICGAPFTQKGNLLRHIKL [46F_47W_49E_50I_52G_53A_54P_55F_67L_, Q9UKT9] was tested, and the “log2 fold change of degron read counts” value [1] was 3.82, the “log2 fold change of degron read counts” value [2] was 3.42 and the “log2 fold change of degron read counts” value [3] was 2.64. For the same sequence, the “log2 fold change of degron read counts” value (compound: thalidomide) was 1.23.

With FQCEICGAPFTQKGNLLRHIKL [46F_47Q_49E_50I_52G_53A_54P_55F_67L_, Q9UKT9] the “log2 fold change of degron read counts” value [1] was 3.69, the “log2 fold change of degron read counts” value [2] was 3.61 and the “log2 fold change of degron read counts” value [3] was 2.03. The “log2 fold change of degron read counts” value (compound: thalidomide) was 3.72.

For FICEICGADFTQKGNLLRHIKL [46F_47I_49E_50I_52G_53A_54D_55F_67L_, Q9UKT9], the “log2 fold change of degron read counts” value [1] was -2.33, the “log2 fold change of degron read counts” value [2] was -0.887 and the “log2 fold change of degron read counts” value [3] was -0.381. For the same sequence, the “log2 fold change of degron read counts” value (compound: thalidomide) was 0.298.

With FWCEICGADFTQKGNLLRHIKL [46F_47W_49E_50I_52G_53A_54D_55F_67L_, Q9UKT9] the “log2 fold change of degron read counts” value [1] was 0.346, the “log2 fold change of degron read counts” value [2] was 0.98 and the “log2 fold change of degron read counts” value [3] was -0.492. For the same sequence, the “log2 fold change of degron read counts” value (compound: thalidomide) was -1.5.

For LYCNQCGFFCTQKGNLLRHIKL [46L_47Y_49N_50Q_52G_53F_54F_55C_67L_, Q9UKT9], the “log2 fold change of degron read counts” value [1] was -0.205, the “log2 fold change of degron read counts” value [2] was -0.821 and the “log2 fold change of degron read counts” value [3] was -0.706. The “log2 fold change of degron read counts” value (compound: thalidomide) was -0.795.

FFCDICGAGFTQKGNLLRHIKL [46F_47F_49D_50I_52G_53A_54G_55F_67L_, Q9UKT9] was tested, and the “log2 fold change of degron read counts” value [1] was 2.9, the “log2 fold change of degron read counts” value [2] was 1.78 and the “log2 fold change of degron read counts” value [3] was 0.35. The “log2 fold change of degron read counts” value (compound: thalidomide) was -0.766.

FQCNQCGHIFTQKGNLLRHIKL [46F_47Q_49N_50Q_52G_53H_54I_55F_67L_, Q9UKT9] was tested, and the “log2 fold change of degron read counts” value [1] was -2.78, the “log2 fold change of degron read counts” value [2] was -2.92 and the “log2 fold change of degron read counts” value [3] was -2.91. The “log2 fold change of degron read counts” value (compound: thalidomide) was -2.7.

FICNQCGAAFTQKGNLLRHIKL [46F_47I_49N_50Q_52G_53A_54A_55F_67L_, Q9UKT9] was tested, and the “log2 fold change of degron read counts” value [1] was -2.19, the “log2 fold change of degron read counts” value [2] was -0.99 and the “log2 fold change of degron read counts” value [3] was -0.297. For the same sequence, the “log2 fold change of degron read counts” value (compound: thalidomide) was -0.649.

LCCEICGFNCTQKGNLLRHIKL [46L_47C_49E_50I_52G_53F_54N_55C_67L_, Q9UKT9] was tested, and the “log2 fold change of degron read counts” value [1] was -0.957, the “log2 fold change of degron read counts” value [2] was -1.02 and the “log2 fold change of degron read counts” value [3] was 0.0485. The “log2 fold change of degron read counts” value (compound: thalidomide) was 0.0948.
